Our source for the composite z-score and z-score values is PubChem BioAssay.

The source made the active and inactive calls. Unless noted, the rule behind the calls is not given here.

Assay [1] deals with Wnt5a (protein binding on small-molecule microarray). Briefly: small molecules binding Wnt5a protein – biophysical, small-molecule microarray, 635/667 nm fluorescence, primary screen (AID 1142).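 Note: fluorescence read at 667 nm with signal to noise per printed feature.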 To be noted: 635 nm fluorescence, higher = more signal.
Assay [2] is described as follows: ATP-based viability of Huh7 replicon cells – cell-based, CellTiter-Glo luminescence, basal, 48 h, cytotoxicity control for HCV replication inhibitor project, primary screen (AID 1143).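 Note: Huh7 hepatoma cells carrying a hepatitis C replication reporter with no stimulus; test concentration not given here.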 The following applies: higher = more signal, called active from +8 up or from −8 down. For orientation: In antiviral work, replicon cells carry a viral genome segment that copies itself.

The nature of assay [3]: Pseudomonas biofilm growth suppression – PAO1 strain, BacTiter-Glo luminescence, LB-PBS, primary screen (AID 1144). The following applies: P. aeruginosa PAO1 biofilm, 12 h, higher = more signal.
Assay [4] can be described thus: basal CRE-LacZ reporter activity in PC12 – cell-based, unstimulated, primary screen (AID 1145). To be noted: no forskolin, luminescence, 4.5 h, higher = more signal, called active from +8 up or from −8 down.
Assay [5] is described as follows: forskolin-driven CRE-LacZ activity in PC12 – cell-based, CRE-LacZ reporter, forskolin-stimulated, primary screen (AID 1146).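 Note: PC12 cells with 6xCRE LacZ reporter stimulated by forskolin 10 µM; beta-galactosidase reporter signal reflecting CREB driven transcription.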 To be noted: luminescence, 4.5 h, higher = more signal, called active from +8 up or from −8 down.
The target of assay [6] is Streptavidin (Streptomyces avidinii) (UniProt P22629). Briefly: compounds binding control protein streptavidin – biophysical, small-molecule microarray, 635/667 nm fluorescence, artefact control for SMM compound annotation, primary screen (AID 1147).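 Note: signal reflects streptavidin binding to arrayed compounds as a control protein.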 To be noted: higher = more signal.
Chain of Streptavidin (Streptomyces avidinii) (P22629 whole entry, looked up): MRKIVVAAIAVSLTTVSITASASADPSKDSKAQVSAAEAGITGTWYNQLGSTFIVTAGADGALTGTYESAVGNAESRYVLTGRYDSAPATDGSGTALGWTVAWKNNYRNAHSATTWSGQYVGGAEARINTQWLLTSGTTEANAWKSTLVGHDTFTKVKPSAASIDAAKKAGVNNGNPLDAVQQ
Assay [7] can be described thus: probe aInhba binding on compound microarray – biochemical, small-molecule microarray, 635/667 nm fluorescence, primary screen (AID 1148).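 Note: score merges 667nm spot fluorescence with signal-to-noise for antibody binding to printed compounds.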 To be noted: higher = more signal.
Assay [8] has as its target Torsin-1A (Homo sapiens) (UniProt O14656). Briefly: TOR1A wild-type binding on microarray – cell lysate, small-molecule microarray, lysate, 635/667 nm, primary screen (AID 1149). To be noted: COS7 hTOR1A-WT lysate, 635 nm fluorescence, higher = more signal.
For assay [9] the target is unchanged. Briefly: torsin A mutant lysate binding on microarrays – cell lysate, small-molecule microarray, COS7 lysate, 635/667 nm fluorescence, primary screen (AID 1150).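 Note: score pools 667 nm emission and signal to noise measuring lysate protein binding.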 To be noted: COS7 hTOR1A mutant lysate, 635 nm fluorescence, higher = more signal.
Assay [10] relates to Sonic hedgehog protein (Shh). Briefly: Sonic hedgehog microarray binding compounds – biochemical, small-molecule microarray, 635/667 nm fluorescence, primary screen (AID 1151).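 Note: Shh protein binding to compounds spotted on small-molecule microarray slides; score combines spot fluorescence intensity with signal-to-noise across triplicate slides.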 The following applies: 635 nm fluorescence, higher = more signal.
Assay [11] is described as follows: optical density shifts of acrAB sulA E. coli – strain DRC41, OD650, 48 h, E. coli filamentation inducer project, primary screen (AID 1152).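 Note: E. coli MC1000 strain DRC41 lacking acrAB efflux pump and sulA.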 The following applies: higher = more signal, called active from +8 up or from −8 down.
A short description of assay [12]: probe aLefty1 binding on compound microarray – biochemical, small-molecule microarray, 635/667 nm fluorescence, primary screen (AID 1153).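 Note: score merges spot fluorescence with signal-to-noise ratio from the scanned slide images.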 To be noted: higher = more signal.
Assay [13] is described as follows: plasmodial surface anion channel blockers, osmotic lysis – cell-based, P. falciparum Indochina, OD700, 1 h, primary screen (AID 1154). To be noted: P. falciparum Indochina infected RBC osmotic lysis, higher = more signal, called active from +8 up or from −8 down.
The nature of assay [14]: plasmodial surface anion channel blockers, osmotic lysis – cell-based, P. falciparum Indochina, OD700, 2 h, primary screen (AID 1155).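 Note: lysis reports solute entry through the parasite surface anion channel PSAC.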 The following applies: P. falciparum Indochina infected erythrocytes, higher = more signal, called active from +8 up or from −8 down.
Assay [15] can be described thus: changes in parasitized red cell lysis, either direction – P. falciparum Indochina, OD700, 3 h, PSAC antagonist project, primary screen (AID 1156). To be noted: P. falciparum-infected erythrocytes, osmotic lysis, higher = more signal, called active from +8 up or from −8 down.
Assay [16] can be described thus: plasmodial surface anion channel blockers, osmotic lysis – cell-based, P. falciparum Indochina, OD700, 18 h, primary screen (AID 1157). To be noted: P. falciparum Indochina infected erythrocytes, osmotic lysis OD700, 18 h; higher = more signal, called active from +8 up or from −8 down.
Assay [17] in a line: S6 kinase pathway phospho-S6 level changes – cell-based, A549, cytoblot, luminescence, serum-stimulated, primary screen (AID 1158).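 Note: serum-stimulated A549 lung adenocarcinoma cells; signal is phosphorylated S6 detected by cytoblot immunostaining with HRP secondary.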 The following applies: 5 h, higher = more signal.
Assay [18] has as its target NADPH oxidase 2 (Homo sapiens) (UniProt P04839). Briefly: compounds shifting NOX2 Amplex Red fluorescence – cell-based, HEK293-NOX2, PMA-stimulated, NOX inhibitor project, primary screen (AID 1159). Note: test concentration not given here. The following applies: 45 min, higher = more signal, called active from +8 up or from −8 down.
The target of assay [19] is NADPH oxidase 4 (Homo sapiens) (UniProt Q9NPH5). Description: compounds shifting NOX4 Amplex Red fluorescence – cell-based, HEK293-NOX4, tetracycline-induced, NOX inhibitor project, primary screen (AID 1160). The following applies: HEK293-NOX4, Amplex Red H2O2 fluorescence, 45 min; higher = more signal, called active from +8 up or from −8 down.
Chain of NADPH oxidase 4 (Homo sapiens) (Q9NPH5 whole entry, looked up): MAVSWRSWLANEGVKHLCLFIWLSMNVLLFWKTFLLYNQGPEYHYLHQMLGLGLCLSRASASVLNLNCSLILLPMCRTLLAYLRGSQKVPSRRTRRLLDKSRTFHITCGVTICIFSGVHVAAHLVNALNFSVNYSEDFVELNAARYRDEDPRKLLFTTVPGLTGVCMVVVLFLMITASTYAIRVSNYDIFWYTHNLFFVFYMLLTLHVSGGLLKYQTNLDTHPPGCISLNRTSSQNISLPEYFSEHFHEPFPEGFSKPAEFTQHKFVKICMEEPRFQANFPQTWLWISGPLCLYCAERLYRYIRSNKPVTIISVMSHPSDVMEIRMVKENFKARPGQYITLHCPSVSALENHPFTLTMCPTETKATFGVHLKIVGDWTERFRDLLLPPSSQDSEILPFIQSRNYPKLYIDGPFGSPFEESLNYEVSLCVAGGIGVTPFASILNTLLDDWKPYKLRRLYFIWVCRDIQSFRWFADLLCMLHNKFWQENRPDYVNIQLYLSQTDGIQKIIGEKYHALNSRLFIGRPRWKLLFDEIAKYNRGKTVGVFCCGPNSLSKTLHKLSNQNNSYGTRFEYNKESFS
Assay [20] deals with NADPH oxidase 5 (Homo sapiens) (UniProt Q96PH1). Description: compounds shifting NOX5 Amplex Red fluorescence – cell-based, HEK293-NOX5, NOX inhibitor project, primary screen (AID 1161). To be noted: HEK293-NOX5, ionomycin, 45 min, higher = more signal.
Chain of NADPH oxidase 5 (Homo sapiens) (Q96PH1 whole entry, looked up): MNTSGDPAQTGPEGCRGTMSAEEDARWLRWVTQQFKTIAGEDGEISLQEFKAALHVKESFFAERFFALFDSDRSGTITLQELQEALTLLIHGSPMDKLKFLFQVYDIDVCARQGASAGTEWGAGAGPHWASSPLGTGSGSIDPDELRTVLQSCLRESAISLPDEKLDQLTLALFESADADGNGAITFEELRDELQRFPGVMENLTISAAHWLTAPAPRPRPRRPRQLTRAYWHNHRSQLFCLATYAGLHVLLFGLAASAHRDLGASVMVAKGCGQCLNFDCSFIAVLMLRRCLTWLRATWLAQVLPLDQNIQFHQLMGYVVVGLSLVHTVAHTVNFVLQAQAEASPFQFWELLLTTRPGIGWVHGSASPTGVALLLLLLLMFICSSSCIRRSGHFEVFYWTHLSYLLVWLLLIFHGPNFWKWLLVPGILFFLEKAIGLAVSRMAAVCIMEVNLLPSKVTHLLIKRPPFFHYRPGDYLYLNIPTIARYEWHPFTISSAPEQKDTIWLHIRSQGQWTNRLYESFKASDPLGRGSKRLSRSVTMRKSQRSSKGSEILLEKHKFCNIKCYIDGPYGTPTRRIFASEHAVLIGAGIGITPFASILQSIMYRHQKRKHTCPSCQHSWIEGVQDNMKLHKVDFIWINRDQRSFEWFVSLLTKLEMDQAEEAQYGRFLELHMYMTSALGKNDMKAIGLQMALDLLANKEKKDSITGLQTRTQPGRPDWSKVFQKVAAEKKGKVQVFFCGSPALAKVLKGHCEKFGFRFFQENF

Chain of Torsin-1A (Homo sapiens) (O14656 whole entry, looked up): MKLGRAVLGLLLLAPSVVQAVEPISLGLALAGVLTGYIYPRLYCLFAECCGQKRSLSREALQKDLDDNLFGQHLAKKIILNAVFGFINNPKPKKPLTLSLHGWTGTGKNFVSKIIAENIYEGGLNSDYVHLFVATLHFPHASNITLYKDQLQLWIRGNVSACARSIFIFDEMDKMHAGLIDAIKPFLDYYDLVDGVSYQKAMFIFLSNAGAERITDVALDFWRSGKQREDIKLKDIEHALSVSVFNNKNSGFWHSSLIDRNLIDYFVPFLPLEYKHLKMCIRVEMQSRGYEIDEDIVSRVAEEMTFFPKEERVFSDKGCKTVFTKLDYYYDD
Chain of NADPH oxidase 2 (Homo sapiens) (P04839 whole entry, looked up): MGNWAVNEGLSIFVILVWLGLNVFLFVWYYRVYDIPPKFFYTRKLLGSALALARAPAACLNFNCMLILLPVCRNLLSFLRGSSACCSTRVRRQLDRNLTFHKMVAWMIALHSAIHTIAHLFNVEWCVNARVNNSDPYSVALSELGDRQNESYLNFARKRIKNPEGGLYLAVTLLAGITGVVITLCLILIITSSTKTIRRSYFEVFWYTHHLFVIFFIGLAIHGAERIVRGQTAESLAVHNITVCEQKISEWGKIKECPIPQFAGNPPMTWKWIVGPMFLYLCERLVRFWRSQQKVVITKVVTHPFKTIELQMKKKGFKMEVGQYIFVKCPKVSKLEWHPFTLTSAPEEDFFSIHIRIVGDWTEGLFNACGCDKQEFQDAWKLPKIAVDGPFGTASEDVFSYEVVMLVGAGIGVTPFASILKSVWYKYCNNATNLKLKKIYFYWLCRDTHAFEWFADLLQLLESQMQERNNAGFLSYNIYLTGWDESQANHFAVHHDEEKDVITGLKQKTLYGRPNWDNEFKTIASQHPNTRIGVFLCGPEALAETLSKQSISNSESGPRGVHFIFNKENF

As to `CN(C)C(=O)[C@@]1(CCS(=O)(=O)c2ccccc2)N=C(c2ccc(OCCCO)cc2)O[C@H]1c1ccccc1N=[N+]=[N-]`, the composite z-score was 1 in assay [1]; 1.82 in assay [6]; 0.0569 in assay [7]; 0.155 with Torsin-1A (Homo sapiens) [8]; 0.797 with Torsin-1A (Homo sapiens) [9]; -0.337 in assay [10]. In [12], the composite z-score was -0.148. The z-score in [2] was -3.2 (inactive); in [3], 1.75 (inactive); in [4] it was 0.447 (inactive); in assay [5], -1.37 (inactive); in assay [11] it was 0.395 (inactive); in assay [13] it was 28.1 (active). The z-score was 27.4 (active) in assay [14]; 1.78 (inactive) in assay [15]; 2.09 (inactive) in [16]; -0.76 in assay [17]; -2.01 (inactive) in [18]; -0.478 (inactive) in [19]. Besides, in assay [20], the z-score is -0.984.

On to `CN1C(=O)C2C(C1=O)C1C=C(c3ccc(CO)cc3)C2C(c2cccs2)N1C` (stereo not given), for which the composite z-score is -0.192 in [1]; 1.56 in [6]; -0.0523 in assay [7]; 0.233 with Torsin-1A (Homo sapiens) [8]; 0.221 with Torsin-1A (Homo sapiens) [9]; 0.237 in [10]. In assay [12], this molecule showed a composite z-score of 0.186. The z-score is -1.04 (inactive) in [2]; 2.04 (inactive) in assay [3]; 1.98 (inactive) in [4]; -0.999 (inactive) in assay [5]; 0.894 (inactive) in [11]; 3.57 (inactive) in [13]. For the same molecule, the z-score in assay [14] was 1.29 (inactive); in assay [15] it was 1.43 (inactive); in assay [16], 0.699 (inactive); in assay [17], -0.105; in assay [18], 0.158 (inactive); in assay [19], -1.96 (inactive). In addition, the z-score in assay [20] is -0.45.

As to `O=C1OCCC=C[C@H]2OC34C=CCN(CCN5CCOCC5)C(=O)[C@H]3N(CCCO)C(=O)[C@@H]4C12` (stereo not given in full), the composite z-score in assay [1] is -0.543; in assay [6] it was -0.613; in assay [7], -0.0066; with Torsin-1A (Homo sapiens) [8], -1.78; in the assay with Torsin-1A (Homo sapiens) [9], -1.33; in assay [10] it was 0.243. In assay [12], this molecule yielded a composite z-score of -0.0464. Also, the z-score was -2.19 (inactive) in [2]; -0.561 (inactive) in assay [3]; -0.354 (inactive) in assay [4]; 1.74 (inactive) in assay [5]; 0.274 (inactive) in [11]; 0.377 (inactive) in assay [13]. Also, the z-score is -1.35 (inactive) in assay [14]; 0.901 (inactive) in [15]; -1.73 (inactive) in assay [16]; 0.41 in assay [17]; -0.433 (inactive) in assay [18]; -1.97 (inactive) in [19]. For the same molecule, the z-score in assay [20] is -0.183.

For the molecule `CCCC[C@@H]1C[C@H]1[C@@H](NC(=O)Cc1ccccc1)c1ccc(Cl)cc1`, the composite z-score is 0.545 in [1]; 2.32 in assay [6]; -0.0002 in assay [7]; 0.578 with Torsin-1A (Homo sapiens) [8]; 0.311 with Torsin-1A (Homo sapiens) [9]; -0.22 in [10]. Further, the composite z-score in assay [12] worked out at 0.509. Besides, the z-score is -3.44 (inactive) in assay [2]; 1.19 (inactive) in assay [3]; 0.962 (inactive) in assay [4]; 0.56 (inactive) in [5]; -1.71 (inactive) in assay [11]; 1.15 (inactive) in [13]. In addition, the z-score in assay [14] was 1.03 (inactive); in assay [15], 2.18 (inactive); in assay [16] it was 1.53 (inactive); in assay [17], -1.06; in [18] it was -0.795 (inactive); in assay [19] it was -0.195 (inactive). The z-score in [20] worked out at 1.88.
